Laboratory results from PMC7862700, “An all-to-all approach to the identification of sequence-specific readers for epigenetic DNA modifications on cytosine”.

Experiments:
Experiment in all cases: DAPPL (digital affinity profiling via proximity ligation, sequencing); 10 mM Tris-HCl pH 7.5, 50 mM NaCl, 1 mM DTT, 4% glycerol, room temperature, 30 min; GST-TFs on glutathione beads, 16-mer random dsDNA library, 0.1% formaldehyde crosslink after washing; high values mean tight binding
FEV = target: T1, FEV (Homo sapiens, UniProt Q99581 1-238); conditions: protein: recombinant; tags: N-terminal GST; dsDNA, one strand shown
T1 sequence: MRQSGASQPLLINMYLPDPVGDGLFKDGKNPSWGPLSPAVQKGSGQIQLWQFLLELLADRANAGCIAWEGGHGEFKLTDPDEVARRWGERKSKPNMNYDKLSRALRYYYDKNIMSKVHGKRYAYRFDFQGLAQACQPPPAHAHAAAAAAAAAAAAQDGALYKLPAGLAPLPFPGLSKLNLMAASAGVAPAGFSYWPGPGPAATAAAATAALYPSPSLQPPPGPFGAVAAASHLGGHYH
Summary of the method: (§1)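 Pools of DNA-barcoded human transcription factors, expressed in yeast as GST fusions on glutathione beads and combined with a tag-only sample, were incubated with 200 nmole of a 16-mer random double-stranded DNA library. Incubation took 30 min at room temperature in Tris/NaCl/DTT/glycerol buffer and was followed by washing, 0.1% formaldehyde crosslinking, proximity ligation (BsaI/T4 ligase, 1 h, 37 °C), PCR amplification and sequencing on an Illumina NextSeq500. Binding signal is the ratio of a hexamer's read frequency for a factor to its frequency for the tag-only sample.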

ETV5 = ETV5 (Homo sapiens, UniProt P41161 1-510); conditions: protein: recombinant; tags: N-terminal GST; dsDNA, one strand shown
Summary of the method: as §1

HSF1 = HSF1 (Homo sapiens, UniProt Q00613 1-529); conditions: protein: recombinant; tags: N-terminal GST; chain copies: 3; dsDNA, one strand shown
Summary of the method: as §1

SPIC = target: T2, SPIC (Homo sapiens, UniProt Q8N5J4 1-248); conditions: protein: recombinant; tags: N-terminal GST; dsDNA, one strand shown
T2 sequence: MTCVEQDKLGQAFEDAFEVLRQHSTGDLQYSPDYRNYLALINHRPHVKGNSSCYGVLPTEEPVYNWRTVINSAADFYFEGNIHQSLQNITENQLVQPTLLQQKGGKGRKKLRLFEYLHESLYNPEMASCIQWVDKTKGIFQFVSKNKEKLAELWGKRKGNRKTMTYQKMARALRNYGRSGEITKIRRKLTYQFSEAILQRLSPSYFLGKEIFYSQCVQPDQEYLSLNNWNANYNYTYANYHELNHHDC
Summary of the method: as §1

ELF4 = ELF4 (Homo sapiens, UniProt Q99607 1-663); conditions: protein: recombinant; tags: N-terminal GST; dsDNA, one strand shown
Summary of the method: as §1

ELK4 = target: T3, ELK4 (Homo sapiens, UniProt P28324-2 1-405); conditions: protein: recombinant; tags: N-terminal GST; dsDNA, one strand shown
T3 sequence: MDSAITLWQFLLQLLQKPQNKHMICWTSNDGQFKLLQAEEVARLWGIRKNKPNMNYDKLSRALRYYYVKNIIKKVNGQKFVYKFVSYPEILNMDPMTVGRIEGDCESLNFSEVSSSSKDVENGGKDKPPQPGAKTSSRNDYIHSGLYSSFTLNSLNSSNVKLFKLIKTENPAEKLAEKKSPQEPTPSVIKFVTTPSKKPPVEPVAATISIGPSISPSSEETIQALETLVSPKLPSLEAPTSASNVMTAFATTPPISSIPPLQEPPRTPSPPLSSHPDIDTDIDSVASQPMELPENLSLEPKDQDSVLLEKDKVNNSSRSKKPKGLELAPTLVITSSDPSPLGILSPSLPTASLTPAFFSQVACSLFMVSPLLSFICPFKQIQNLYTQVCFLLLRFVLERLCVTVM
Summary of the method: as §1

ETV2 = target: T4, ETV2 (Homo sapiens, UniProt O00321 1-342); conditions: protein: recombinant; tags: N-terminal GST; dsDNA, one strand shown
T4 sequence: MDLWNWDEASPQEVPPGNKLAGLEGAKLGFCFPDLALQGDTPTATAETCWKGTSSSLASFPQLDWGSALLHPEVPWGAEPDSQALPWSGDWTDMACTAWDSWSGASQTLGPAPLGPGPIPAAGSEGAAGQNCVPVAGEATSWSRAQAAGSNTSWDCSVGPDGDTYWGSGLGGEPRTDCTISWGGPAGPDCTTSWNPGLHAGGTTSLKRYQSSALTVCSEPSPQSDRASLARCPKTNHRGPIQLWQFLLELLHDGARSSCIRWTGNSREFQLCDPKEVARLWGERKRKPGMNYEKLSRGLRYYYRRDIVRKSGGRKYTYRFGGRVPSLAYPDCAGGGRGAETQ
Summary of the method: as §1

ELF3 = target: T5, ELF3 (Homo sapiens, UniProt P78545 1-371); conditions: protein: recombinant; tags: N-terminal GST; dsDNA, one strand shown
T5 sequence: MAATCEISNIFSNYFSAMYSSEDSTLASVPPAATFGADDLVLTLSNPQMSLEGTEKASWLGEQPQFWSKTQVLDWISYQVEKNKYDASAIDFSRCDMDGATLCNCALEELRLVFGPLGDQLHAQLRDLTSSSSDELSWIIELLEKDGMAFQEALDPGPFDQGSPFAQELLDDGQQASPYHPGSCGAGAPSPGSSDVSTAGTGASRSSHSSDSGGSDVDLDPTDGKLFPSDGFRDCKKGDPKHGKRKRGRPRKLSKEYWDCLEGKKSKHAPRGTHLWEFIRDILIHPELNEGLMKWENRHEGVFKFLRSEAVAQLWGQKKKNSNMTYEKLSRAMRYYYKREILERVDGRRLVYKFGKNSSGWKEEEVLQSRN
Summary of the method: as §1

CRX = CRX (Homo sapiens, UniProt O43186 1-299); conditions: protein: recombinant; tags: N-terminal GST; dsDNA, one strand shown
Summary of the method: as §1

ETV1 = ETV1 (Homo sapiens, UniProt P50549 1-477); conditions: protein: recombinant; tags: N-terminal GST; dsDNA, one strand shown
Summary of the method: as §1

Sequence of ELF4 (Q99607 whole entry): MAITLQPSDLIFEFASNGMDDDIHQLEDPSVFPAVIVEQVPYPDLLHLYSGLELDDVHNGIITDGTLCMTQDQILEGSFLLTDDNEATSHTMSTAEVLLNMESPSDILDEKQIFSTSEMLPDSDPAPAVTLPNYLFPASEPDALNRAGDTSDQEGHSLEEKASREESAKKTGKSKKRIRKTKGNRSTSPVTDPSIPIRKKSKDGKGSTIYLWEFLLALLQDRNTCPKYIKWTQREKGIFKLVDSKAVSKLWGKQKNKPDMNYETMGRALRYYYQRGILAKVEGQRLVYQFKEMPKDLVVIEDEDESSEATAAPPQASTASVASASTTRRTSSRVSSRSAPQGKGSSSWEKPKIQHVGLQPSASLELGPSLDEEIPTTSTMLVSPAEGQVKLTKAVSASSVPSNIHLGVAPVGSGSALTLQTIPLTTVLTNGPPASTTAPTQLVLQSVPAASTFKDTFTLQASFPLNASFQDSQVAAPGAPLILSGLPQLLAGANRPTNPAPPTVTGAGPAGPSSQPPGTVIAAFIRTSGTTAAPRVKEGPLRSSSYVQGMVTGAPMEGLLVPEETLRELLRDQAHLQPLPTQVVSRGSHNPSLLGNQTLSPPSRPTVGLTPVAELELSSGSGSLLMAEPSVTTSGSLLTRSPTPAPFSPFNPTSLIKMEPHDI
Sequence of ETV1 (P50549 whole entry): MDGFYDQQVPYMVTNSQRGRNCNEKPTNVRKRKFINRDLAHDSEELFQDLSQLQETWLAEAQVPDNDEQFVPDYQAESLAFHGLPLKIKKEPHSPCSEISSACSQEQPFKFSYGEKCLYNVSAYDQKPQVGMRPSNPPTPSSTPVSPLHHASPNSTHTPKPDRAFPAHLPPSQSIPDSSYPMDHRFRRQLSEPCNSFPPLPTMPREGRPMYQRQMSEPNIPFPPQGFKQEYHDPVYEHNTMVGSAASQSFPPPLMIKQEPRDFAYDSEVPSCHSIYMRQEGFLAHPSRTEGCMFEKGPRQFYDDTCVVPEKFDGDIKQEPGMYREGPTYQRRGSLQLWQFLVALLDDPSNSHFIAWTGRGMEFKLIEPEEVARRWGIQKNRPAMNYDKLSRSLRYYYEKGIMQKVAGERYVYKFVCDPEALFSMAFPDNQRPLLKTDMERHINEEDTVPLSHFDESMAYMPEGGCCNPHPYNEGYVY
Sequence of HSF1 (Q00613 whole entry): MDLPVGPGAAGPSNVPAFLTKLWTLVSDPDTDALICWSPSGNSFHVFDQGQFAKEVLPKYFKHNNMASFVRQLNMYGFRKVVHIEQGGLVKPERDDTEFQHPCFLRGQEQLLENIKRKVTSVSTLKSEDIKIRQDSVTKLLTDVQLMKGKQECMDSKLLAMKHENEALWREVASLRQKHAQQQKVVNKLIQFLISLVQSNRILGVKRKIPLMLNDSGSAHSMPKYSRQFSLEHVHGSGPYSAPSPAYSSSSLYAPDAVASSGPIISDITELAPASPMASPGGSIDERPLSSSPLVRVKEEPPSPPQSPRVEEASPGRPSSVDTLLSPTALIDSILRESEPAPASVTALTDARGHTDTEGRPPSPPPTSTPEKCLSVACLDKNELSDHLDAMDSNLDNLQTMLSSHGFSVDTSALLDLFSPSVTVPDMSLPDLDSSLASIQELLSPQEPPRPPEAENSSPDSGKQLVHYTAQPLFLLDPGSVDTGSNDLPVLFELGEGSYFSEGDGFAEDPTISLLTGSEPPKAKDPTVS
Sequence of ETV5 (P41161 whole entry): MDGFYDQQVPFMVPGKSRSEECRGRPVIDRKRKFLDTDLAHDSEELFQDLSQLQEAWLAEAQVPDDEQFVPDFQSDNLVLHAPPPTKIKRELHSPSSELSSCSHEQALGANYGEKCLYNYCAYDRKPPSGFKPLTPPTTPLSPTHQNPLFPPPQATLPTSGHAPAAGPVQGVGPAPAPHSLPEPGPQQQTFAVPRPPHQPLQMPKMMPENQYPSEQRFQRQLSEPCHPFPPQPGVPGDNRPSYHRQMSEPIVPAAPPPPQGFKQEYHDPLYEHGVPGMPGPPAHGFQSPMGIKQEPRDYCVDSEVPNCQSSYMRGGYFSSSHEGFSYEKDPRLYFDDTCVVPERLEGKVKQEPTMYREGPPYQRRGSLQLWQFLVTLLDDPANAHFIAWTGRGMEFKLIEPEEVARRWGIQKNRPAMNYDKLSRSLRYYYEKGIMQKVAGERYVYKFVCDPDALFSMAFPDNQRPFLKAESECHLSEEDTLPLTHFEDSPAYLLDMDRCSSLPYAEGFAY
Sequence of CRX (O43186 whole entry): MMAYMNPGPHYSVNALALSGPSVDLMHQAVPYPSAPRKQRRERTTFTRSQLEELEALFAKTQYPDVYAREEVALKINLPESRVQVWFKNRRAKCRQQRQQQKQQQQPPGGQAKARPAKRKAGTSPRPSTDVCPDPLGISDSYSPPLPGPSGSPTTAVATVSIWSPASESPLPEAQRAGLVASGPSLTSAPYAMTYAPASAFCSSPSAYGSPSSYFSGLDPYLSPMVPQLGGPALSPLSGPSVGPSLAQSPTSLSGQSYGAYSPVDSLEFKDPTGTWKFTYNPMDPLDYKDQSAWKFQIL

Sequence | binding signal (FEV) | binding signal (ETV5) | binding signal (HSF1) | binding signal (SPIC) | binding signal (ELF4) | binding signal (ELK4) | binding signal (ETV2) | binding signal (ELF3) | binding signal (CRX) | binding signal (ETV1)
TTTGGA | 1.2 fold enrichment (6-mer frequency, TF over GST control) | 1.21 fold enrichment (6-mer frequency, TF over GST control) | 1.48 fold enrichment (6-mer frequency, TF over GST control) | 1.28 fold enrichment (6-mer frequency, TF over GST control) | 1.12 fold enrichment (6-mer frequency, TF over GST control) | 1.14 fold enrichment (6-mer frequency, TF over GST control) | 1.22 fold enrichment (6-mer frequency, TF over GST control) | 1.13 fold enrichment (6-mer frequency, TF over GST control) | 1.48 fold enrichment (6-mer frequency, TF over GST control) | 1.24 fold enrichment (6-mer frequency, TF over GST control)
GTTAAT | 1.08 fold enrichment (6-mer frequency, TF over GST control) | 1.17 fold enrichment (6-mer frequency, TF over GST control) | 1.6 fold enrichment (6-mer frequency, TF over GST control) | 1.11 fold enrichment (6-mer frequency, TF over GST control) | 1.14 fold enrichment (6-mer frequency, TF over GST control) | 1.05 fold enrichment (6-mer frequency, TF over GST control) | 1.18 fold enrichment (6-mer frequency, TF over GST control) | 1.09 fold enrichment (6-mer frequency, TF over GST control) | 2.41 fold enrichment (6-mer frequency, TF over GST control) | 1 fold enrichment (6-mer frequency, TF over GST control)
ATTACT | 1.27 fold enrichment (6-mer frequency, TF over GST control) | 1.23 fold enrichment (6-mer frequency, TF over GST control) | 1.66 fold enrichment (6-mer frequency, TF over GST control) | 1.38 fold enrichment (6-mer frequency, TF over GST control) | 1.19 fold enrichment (6-mer frequency, TF over GST control) | 1.39 fold enrichment (6-mer frequency, TF over GST control) | 1.48 fold enrichment (6-mer frequency, TF over GST control) | 1.39 fold enrichment (6-mer frequency, TF over GST control) | 2.22 fold enrichment (6-mer frequency, TF over GST control) | 1.35 fold enrichment (6-mer frequency, TF over GST control)
ACCTGG | 1.17 fold enrichment (6-mer frequency, TF over GST control) | 1.2 fold enrichment (6-mer frequency, TF over GST control) | 1.2 fold enrichment (6-mer frequency, TF over GST control) | 1.18 fold enrichment (6-mer frequency, TF over GST control) | 1.33 fold enrichment (6-mer frequency, TF over GST control) | 1.25 fold enrichment (6-mer frequency, TF over GST control) | 1.35 fold enrichment (6-mer frequency, TF over GST control) | 1.19 fold enrichment (6-mer frequency, TF over GST control) | 1.14 fold enrichment (6-mer frequency, TF over GST control) | 1.29 fold enrichment (6-mer frequency, TF over GST control)
AAATGG | 1.42 fold enrichment (6-mer frequency, TF over GST control) | 1.56 fold enrichment (6-mer frequency, TF over GST control) | 1.27 fold enrichment (6-mer frequency, TF over GST control) | 1.51 fold enrichment (6-mer frequency, TF over GST control) | 1.49 fold enrichment (6-mer frequency, TF over GST control) | 1.5 fold enrichment (6-mer frequency, TF over GST control) | 1.47 fold enrichment (6-mer frequency, TF over GST control) | 1.48 fold enrichment (6-mer frequency, TF over GST control) | 1.22 fold enrichment (6-mer frequency, TF over GST control) | 1.5 fold enrichment (6-mer frequency, TF over GST control)
ACTCCC | 1.32 fold enrichment (6-mer frequency, TF over GST control) | 1.42 fold enrichment (6-mer frequency, TF over GST control) | 1.15 fold enrichment (6-mer frequency, TF over GST control) | 1.46 fold enrichment (6-mer frequency, TF over GST control) | 1.31 fold enrichment (6-mer frequency, TF over GST control) | 1.32 fold enrichment (6-mer frequency, TF over GST control) | 1.11 fold enrichment (6-mer frequency, TF over GST control) | 1.25 fold enrichment (6-mer frequency, TF over GST control) | 1.13 fold enrichment (6-mer frequency, TF over GST control) | 1.25 fold enrichment (6-mer frequency, TF over GST control)
CCTTCA | 1.48 fold enrichment (6-mer frequency, TF over GST control) | 1.45 fold enrichment (6-mer frequency, TF over GST control) | 1.36 fold enrichment (6-mer frequency, TF over GST control) | 1.31 fold enrichment (6-mer frequency, TF over GST control) | 1.42 fold enrichment (6-mer frequency, TF over GST control) | 1.69 fold enrichment (6-mer frequency, TF over GST control) | 1.49 fold enrichment (6-mer frequency, TF over GST control) | 1.4 fold enrichment (6-mer frequency, TF over GST control) | 1.34 fold enrichment (6-mer frequency, TF over GST control) | 1.55 fold enrichment (6-mer frequency, TF over GST control)
